Among the data in PubChem BioAssay (NCATS) are Potency and outcome values, retold here.

Assay [1] in a line: Viability qHTS for inhibitors of the SERCaMP assay screened against the NCATS CANVASS Library (AID 1347400). Also: potency is read from the fitted curve at half-maximal effect; nearly all actives have a fitted effect of over 70% in size. As to conditions: SH-SY5Y SERCaMP cells viability, CellTiter-Glo, 48 h. An excerpt:
Natural products and their derivatives continue to be wellsprings of nascent therapeutic potential. However, many laboratories have limited resources for biological evaluation, leaving their previously isolated or synthesized compounds largely or completely untested. To address this issue, the Canvass library of natural products was assembled (https://tripod.nih.gov/canvass), in collaboration with academic and industry researchers, for quantitative high-throughput screening (qHTS) across a diverse set of cell-based and biochemical assays. The pure (>85% purity by liquid chromatography/mass spectrometry [LC/MS]) Canvass library of 346 natural products were submitted by 45 academic laboratories and companies around the world. We collected pure natural products to circumvent deconvolution and structure elucidation due to time and resource limitations. The library was formatted into 1536-well plates and evaluated in 50 qHTS (in an 11-pnt concentration series) bioassays with broad scope of disease-relevant mechanisms. The resulting data set from 50 different assays was then systematically analyzed to identify overall trends and specific natural products with interesting biological activities. […]
SERCaMP Viability assay protocol: 1. […] Luminescence signal was obtained via the ViewLux plate reader (Perkin Elmer) using the clear emission filter and 1x binning, 2 seconds exposure settings.

Assay [2] in a line: Redox Reaction Profiling qHTS: Assay Interference Panel against the NCATS CANVASS Library (AID 1347401). As to conditions: resazurin-DTT redox cycling, fluorescence, 15 min; series mostly up to 57.1 µM. The method in brief:
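Compounds in 11-point series incubated with 5 uM resazurin and 200 uM DTT in 50 mM HEPES pH 7.3, 50 mM NaCl. Resorufin fluorescence (Ex 525/Em 598) read before and after 15 min in the dark.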

Assay [3] can be described thus: qHTS for inhibitors of adenylyl cyclases using a fission yeast platform: a pilot screen against the NCATS LOPAC library (AID 1347410). As to conditions: S. pombe CHP2027, fbp1-GFP fluorescence, 18 h, yeast expressing mammalian AC9 and human GNAS; series mostly up to 57.5 µM. The method in brief:
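Fission yeast qHTS: CHP2027 cells (AC9-GNAS-PDE4D2, fbp1-GFP), 5x10^6 cells/mL working density, EMM + His/Lys/Ura; LOPAC at up to 57 µM final; 18 h dark, 30C; GFP by laser cytometry. DPI positive control, DMSO vehicle.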

For assay [4], the target named is Calcium and integrin-binding protein 1 (Homo sapiens) (UniProt Q99828). Kind of assay: Validation qHTS for Identification of Calcium Integrin Binding protein 1 (CIB1) Competitor (AID 1508618). As to conditions: CIB1-GST / FITC-alphaIIb peptide fluorescence polarization; series mostly up to 114 µM. From the text:
Assay Provider: Ulhas P. Naik, PhD
Sidney Kimmel Medical College
Thomas Jefferson University, Philadelphia, PA
Primary function of platelets is to maintain hemostasis. At the site of vascular injury, platelets adhere to adhesive proteins such as collagen and von Willebrand factor. Adherent platelets are activated and generate soluble platelet agonists such as thrombin, ADP and thromboxane A2. Following exposure of circulating platelets to these agonists, results in platelet shape change, granule secretion and activation of platelet integrin alphaIIb-beta3. Ligand binding to activated integrin alphaIIb-beta3 triggers outside-in signaling, leading to platelet aggregation, stabilization of platelet plug, and clot retraction. Upon atherosclerotic plaque rupture also causes platelet plug formation, which underlies a number of cardiovascular diseases such as myocardial infraction and stroke. A number of anti-platelet drugs such as aspirin, clopidogrel, prasugrel, vorapaxar, and eptifibatide are currently available to prevent the thrombotic complications. However, these anti-platelet agents have several limitations including inherent variability in individual responses, developing resistance, and serious bleeding side effects. […]
To develop fluorescence polarization (FP) assay using fluorescently labeled alphaIIb peptide and CIB1 protein. […]
7; Detection; Ex 480/ Em 540; ViewLux Fluorescence Read […]

Assay [5] concerns the target Protein phosphatase 1D (Homo sapiens) (UniProt O15297). Kind of assay: RapidFire Mass Spectrometry qHTS Assay for Modulators of WT P53-Induced Phosphatase 1 (WIP1) (AID 1347424).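 Also: amount of dephosphorylated VEPPL-S-QETFS peptide product formed by WIP1.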 The settings on record: WIP1 dephosphorylation of phosphopeptide, RapidFire MS; series mostly up to 63 µM. The method in brief: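 10 nM WIP1 preincubated with compounds 1 hr at room temperature in pH 7.5 Tris buffer with 30 mM MgCl2, 1 mM TCEP; 2 uM VEPPL-pS-QETFS phosphopeptide for 5 min, formic acid quench; dephosphorylated product quantified by RapidFire MS against labelled standard.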

Assay [6] has the same target. Nature of the assay: Rhodamine-PBP qHTS Assay for Modulators of WT P53-Induced Phosphatase 1 (WIP1) (AID 1347425). As to conditions: recombinant WIP1, Rhodamine-PBP phosphate fluorescence, real-time; series mostly up to 57.5 µM. The method in brief:
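The read-out is the change in Rhodamine-PBP fluorescence (f1 - f0, ex 525/em 598 nm) as Pi is released, read each minute for 11 min. Final reaction: 5 nM WIP1, 10 uM phosphopeptide VEPPL-pS-QETFS, 10 uM Rh-PBP, 50 mM Tris-HCl pH 7.5, 30 mM MgCl2. Compound was preincubated with enzyme for 1 hour at room temperature.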

Assay [7] in a line: Primary qHTS for inhibitors of La Crosse Virus (LACV) - induced cell death in SH-SY5Y cells (AID 1508616).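 Also: top concentration of the series differs between compounds; higher means more rescue of cells from virus-induced death.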 As to conditions: SH-SY5Y LACV cytopathicity rescue, ATP luminescence, 6 d; series mostly up to 4.29 µM. The essentials:
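SH-SY5Y cells (6000/well) plated 24 h, then given compounds by pin transfer and LACV at 0.01 MOI for 6 days at 37C. Viability measured by ATPLite luminescence, normalized to infected DMSO and uninfected DMSO.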

Assay [8] concerns the target Calcium and integrin-binding protein 1 (Homo sapiens) (UniProt Q99828). Nature of the assay: Confirmatory qHTS for Identification of Calcium Integrin Binding Protein 1 (CIB1) Competitor (AID 1508617). Also: potency is read from the fitted curve at half-maximal effect; nearly all actives have a fitted effect of over 65% in size. As to conditions: CIB1 binding competition assay, biochemical qHTS. The method in brief: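 Compounds at up to 114 uM final met 1 uM GST-tagged CIB1 for 15 min at room temperature (HEPES pH 7.4, 5 mM CaCl2). FITC-labelled alphaIIb peptide, 100 nM, added; polarization read after 15 min more.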

Results filed as inconclusive are left out. A call without a number means that no potency is given here. Calls of active or inactive are those of the source. Calls follow the shape of the dose curve; as a rule, active = well fitted curve in the direction sought with a large enough effect; inconclusive = small, poorly fitted or top-dose-only effect, or another doubt; inactive = no such curve, though single readings can be large; an effect the other way counts as inactive or inconclusive.

Sequence of Calcium and integrin-binding protein 1 (Homo sapiens) (Q99828 whole entry, looked up): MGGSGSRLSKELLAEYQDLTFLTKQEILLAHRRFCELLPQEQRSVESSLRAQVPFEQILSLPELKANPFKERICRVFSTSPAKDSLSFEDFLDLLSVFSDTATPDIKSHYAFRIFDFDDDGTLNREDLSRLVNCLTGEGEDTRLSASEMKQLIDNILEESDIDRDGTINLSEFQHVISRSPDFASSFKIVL
Sequence of Protein phosphatase 1D (Homo sapiens) (O15297 whole entry, looked up): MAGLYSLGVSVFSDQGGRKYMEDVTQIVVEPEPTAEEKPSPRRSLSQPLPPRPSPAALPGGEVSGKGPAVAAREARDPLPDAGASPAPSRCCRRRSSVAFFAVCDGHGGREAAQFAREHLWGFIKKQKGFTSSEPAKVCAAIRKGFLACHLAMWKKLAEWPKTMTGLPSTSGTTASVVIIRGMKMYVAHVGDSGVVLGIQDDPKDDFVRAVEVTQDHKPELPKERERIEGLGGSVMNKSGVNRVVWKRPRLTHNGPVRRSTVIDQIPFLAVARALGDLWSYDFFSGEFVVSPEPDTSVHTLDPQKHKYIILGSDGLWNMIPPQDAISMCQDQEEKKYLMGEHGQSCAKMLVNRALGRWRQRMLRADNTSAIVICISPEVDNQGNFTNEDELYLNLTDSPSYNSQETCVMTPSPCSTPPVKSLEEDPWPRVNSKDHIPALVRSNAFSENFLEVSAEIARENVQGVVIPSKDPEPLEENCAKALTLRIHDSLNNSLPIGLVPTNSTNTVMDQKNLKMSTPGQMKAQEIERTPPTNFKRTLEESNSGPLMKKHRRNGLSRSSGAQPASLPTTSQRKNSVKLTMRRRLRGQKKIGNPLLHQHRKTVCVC

Take `C=C1C(=O)O[C@H]2[C@H]1CC/C(C)=C/CC[C@@]1(C)O[C@@H]21`: the Potency in assay [1] is 13.5 µM (active). Also, the call in assay [2] was inactive.
Take `CC[C@]1(O)CC2CN(CCc3c([nH]c4ccccc34)[C@@](C(=O)OC)(c3cc4c(cc3OC)N(C)[C@H]3[C@@](O)(C(=O)OC)[C@H](OC(C)=O)[C@]5(CC)C=CCN6CC[C@]43[C@@H]65)C2)C1` (stereo partly drawn): the molecule was called inactive in assay [3] and in assay [4].
Regarding `CCC(C(=O)O)c1ccc(N2Cc3ccccc3C2=O)cc1` (stereo not drawn), in assay [5], the Potency result was “inactive”. Also, the outcome in assay [6] and in assay [7] was inactive.
For `CCN(CC)CCN(Cc1ccc(-c2ccc(C(F)(F)F)cc2)cc1)C(=O)Cn1c(SCc2ccc(F)cc2)nc(=O)c2c1CCC2`, the Potency in assay [8] is 35.5 µM (active).
